Screen size: about 390,000 compounds; about 4,000 (1%) were called active. A call without a number means that no potency is given here. Inconclusive results (about 4%) are left out. For the sample, actives were picked, then their nearest neighbours and some compounds at random. A number with no mark means an inactive call. Calls follow the shape of the dose curve; as a rule, active = well fitted inhibition curve with a large enough effect; inconclusive = small, poorly fitted or top-dose-only effect; inactive = no such curve, though single readings can be large or run the other way.
Potency is read from the fitted curve at half-maximal effect.

Sequence of Thioredoxin reductase 1, cytoplasmic (Rattus norvegicus) (O89049 whole entry, looked up): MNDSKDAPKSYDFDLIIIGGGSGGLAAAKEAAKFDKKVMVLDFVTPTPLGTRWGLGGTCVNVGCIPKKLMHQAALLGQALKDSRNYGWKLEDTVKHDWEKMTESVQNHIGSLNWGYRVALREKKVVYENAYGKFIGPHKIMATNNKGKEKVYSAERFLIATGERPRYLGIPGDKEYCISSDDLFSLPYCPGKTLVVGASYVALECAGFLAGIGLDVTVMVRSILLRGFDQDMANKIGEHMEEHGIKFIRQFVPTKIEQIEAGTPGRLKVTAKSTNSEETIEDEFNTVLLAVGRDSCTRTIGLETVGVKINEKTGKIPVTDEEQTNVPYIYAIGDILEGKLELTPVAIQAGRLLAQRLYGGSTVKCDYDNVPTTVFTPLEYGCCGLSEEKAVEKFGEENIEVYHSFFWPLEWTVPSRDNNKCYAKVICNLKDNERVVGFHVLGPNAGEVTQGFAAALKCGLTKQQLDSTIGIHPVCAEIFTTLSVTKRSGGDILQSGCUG

In this assay the target is Thioredoxin reductase 1, cytoplasmic (Rattus norvegicus) (UniProt O89049). The experiment in a line: qHTS Assay for Inhibitors of Mammalian Selenoprotein Thioredoxin Reductase 1 (TrxR1): qHTS. Also: nearly all actives have a fitted effect of over 65% in size. The settings on record: recombinant rTrxR1, NADPH fluorescence consumption, selenite substrate; series mostly up to 114 µM. In short, it runs like this:
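Rat TrxR1 (90 nM in the dispensed reagent) was pre-reduced with 400 uM NADPH for 5 min at room temperature, then incubated with compound for 15 min. After 400 uM selenite was added, NADPH fluorescence (Ex 340/Em 450 nm) was followed for 8 min.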
With `Cc1c(Cl)cccc1NC(=O)CCS(=O)(=O)c1ccc2c(c1)oc(=O)n2C`, the Potency entry was “inactive”. `NCCCC[C@@H]1NC(=O)[C@H](CCC(=O)O)NC(=O)c2cc([N+](=O)[O-])cc(I)c2NCC[C@@H](C(N)=O)NC1=O`: the Potency result is “inactive”.

Consider `CCOC(=O)c1[nH]c(C)c(CCC(=O)N2CCN(c3ccccc3)CC2)c1C`, for which the Potency result was “inactive”. Still for that read-out and setting: in the case of `Cc1ccc(CCNC(=O)c2ccc3c(c2)N(Cc2cc(C)ccc2C)C(=O)c2ccccc2S3=O)cc1` (centres undefined) it was “inactive”. Same read-out and setting: with `CCc1ccc(S(=O)(=O)c2nnn3c2nc(N2CCN(CC)CC2)c2sccc23)cc1` the entry was “inactive”; with `c1ccc(C2c3[nH]c4ccccc4c3CCN2Cc2cccn2-c2cccnc2)nc1` (centres undefined), 50.1 µM (active); with `COc1ccc(CC(=O)NCc2nnc(SCC(=O)Nc3nccs3)n2C)cc1`, “inactive”. Still for that read-out and setting: in the case of `COc1ccc(NC(=O)COCc2cc(-c3ccco3)on2)cc1` it was “inactive”; in that of `CN(C)c1cc2c(Nc3ccc4c(cnn4Cc4ccccc4)c3)ncnc2cn1`, “inactive”; in that of `CCCCC(=O)Nc1nnc(S(=O)(=O)N(C)Cc2ccco2)s1`, 44.7 µM (active). For the compound `C=COC(=O)N1CCN(/[N+]([O-])=N/Oc2ccc([N+](=O)[O-])cc2[N+](=O)[O-])CC1`, the Potency was 10 µM (active).

For `CCn1c(SCC(=O)NNC(=O)c2ccc(OC)cc2)nnc1C(C)C`, the Potency result is “inactive”.

With `CC(C)C[C@H](NC(=O)[C@H](O)[C@H](N)Cc1ccccc1)C(=O)O`, the Potency result is “inactive”. Same read-out and setting: in the case of `COc1cc(C2c3cc4c(cc3C(O)C3COC(=O)C23)OCO4)cc(OC)c1OC` (centres undefined) it was “inactive”; in that of `COc1ccc(CNC(=O)c2cc3c(=O)[nH]c4ccc(C)cc4c3s2)c(OC)c1`, “inactive”.

Consider `O=C1/C(=C\c2cccnc2)CN(Cc2ccccc2)C/C1=C\c1cccnc1`, for which the Potency is 50.1 µM (active). The same measure, in the same setting: with `CN(C)c1cccc2ccccc12` the entry was “inactive”; with `CC/C=C/C(=O)N1CC2(CC(c3cccc(NC(=O)CC)c3)=NO2)C[C@H]1C(N)=O` (some centres undefined), “inactive”. On to `c1ccc(-c2nccc(-c3ccc(-n4cnc5ccccc54)cc3)n2)nc1`, for which the Potency entry was “inactive”. Still for that read-out and setting: with `O=C(Nc1ccc2nc(SCCOc3ccccc3)sc2c1)c1ccco1` the entry was “inactive”; with `COc1ccc(CCNC(=O)Cn2c(=O)n(-c3ccccc3)c(=O)c3c(C)c(C)sc32)cc1OC`, “inactive”; with `CSc1nnc(NC(=O)c2nc(S(=O)(=O)Cc3ccc(C)cc3)ncc2Cl)s1`, 15.8 µM (active). Regarding `O=C(NCCS(=O)(=O)N1CCN(c2ccc(F)cc2)CC1)c1ccccc1Br`, the Potency entry was “inactive”.

`COc1ccc(-c2nc3ccc(C(=O)NCc4ccc(C)cc4)cc3nc2-c2ccc(OC)cc2)cc1`: the Potency entry was “inactive”.

On to `O=C(O)C1CC=CC2CCN(C3CCCCC3)C(=O)C21` (centres undefined), for which the Potency result was “inactive”. The same measure, in the same setting: with `Cc1ccccc1-c1nc(CS(=O)(=O)CC(=O)N2CCc3ccccc3C2)c(C)o1` the figure was 7.94 µM (active); with `O=c1cc(-c2ccccc2)[nH]c2nc(Cl)ccc12`, “inactive”; with `CCOc1ccccc1NC(=O)CCS(=O)(=O)c1cccc2nsnc12`, “inactive”. For `Cc1ccc2nc(COc3cccc(NC(=O)c4ccccc4Cl)c3)cc(=O)n2c1`, the Potency entry was “inactive”. Turning to `CCCN1CCC(=O)N(C(CSc2ccc(C)cc2)Cc2ccccc2)CC1` (centres undefined), the Potency entry is “inactive”. On the same count and under the same terms, in the case of `Cc1nnc(N2CCCC(C(=O)NCCN(C)C)C2)c2nn(-c3ccccc3)c(C)c12` (centres undefined) it was “inactive”; in that of `Cc1cccc(-c2nnc(SCC(=O)N3CCCc4ccccc43)o2)c1`, “inactive”.

In the case of `O=S(=O)(c1ccccc1)c1nc(-c2ccc(Cl)cc2Cl)oc1N1CCCCC1`, the Potency result is “inactive”. Still for that read-out and setting: in the case of `CCOc1ccc(N2C(=O)CN(c3cccc4ccccc34)C2=S)cc1` it was “inactive”; in that of `C=CCN1C(=O)C(O)(CC(=O)c2ccccn2)c2ccccc21` (centres undefined), “inactive”; in that of `Cc1cc(C)cc(C(=O)NC2C(=O)N3C(C(=O)O)=C(CSc4nnc(C)s4)CSC23)c1` (centres undefined), 8.91 µM (active). Still for that read-out and setting: with `O=C(CNS(=O)(=O)c1cccs1)N1CCN(c2ccccc2Cl)CC1` the entry was “inactive”; with `Cc1ccc(C)c(N2CCN(C(=O)Cc3c(C(=O)O)c(C)cn3C)CC2)c1`, “inactive”. The same measure, in the same setting: in the case of `COc1cccc(CNC(=O)Cc2csc3nc(-c4ccccc4)cn23)c1` it was “inactive”. As for `COc1ccccc1-n1c(-c2cc(-c3ccco3)[nH]n2)n[nH]c1=S`, the Potency was 44.7 µM (active). Same read-out and setting: in the case of `CC(C)[C@@H]1NC(=O)c2cc([N+](=O)[O-])cc(I)c2NCCC[C@@H](C(=O)NC(CC(=O)O)C(N)=O)NC(=O)[C@H](CO)NC1=O` (some centres undefined) it was “inactive”; in that of `Cc1ccc(NS(=O)(=O)c2ccc3c(c2)CC(=O)N3)cc1Cl`, “inactive”.

Take `Cc1ccc(S(=O)(=O)N(C)C)cc1NC(=O)C1Cc2ccccc2CN1C(=O)c1ccco1` (centres undefined): the Potency is 39.8 µM (active). On the same count and under the same terms, in the case of `COc1ccc(-n2c(SCC(=O)Nc3ccc(Cl)c(C)c3)nc3n[nH]c(C)c3c2=N)cc1` it was “inactive”; in that of `COC(=O)C1=C(C)N(c2ccc(C)cc2)/C(=C/c2ccc(O)cc2)C1=O`, “inactive”. With `COc1cc(OC)cc(C(=O)Nc2ccc(-c3nc4ccccc4o3)c(O)c2)c1`, the Potency was 28.2 µM (active).

`CCOc1ccc(N2C(=O)/C(=C/c3ccc(C)o3)N(C)C2=S)cc1`: the Potency is 31.6 µM (active). Regarding `COc1ccc(-c2nc(S(=O)(=O)c3ccccc3)c(N3CCCCC3)o2)cc1`, the Potency entry is “inactive”. On the same count and under the same terms, in the case of `O=S(=O)(Nc1ccc2nc(-c3ccco3)[nH]c2c1)c1ccccc1` it was 56.2 µM (active); in that of `COCc1ccc(C(=O)N2CCc3c([nH]c4ccccc34)C2c2ccccn2)s1` (centres undefined), “inactive”. Turning to `CCN(CC)S(=O)(=O)c1nnc(NC(=O)COc2ccccc2Cl)s1`, the Potency result is “inactive”. On the same count and under the same terms, with `Cc1nnc(SCC(=O)NNC(=O)c2ccc(Cl)cc2)n1CC1CCCO1` (centres undefined) the entry was “inactive”; with `C=CC1(C)CC(=O)C2(O)C(C)(O1)C(OC(C)=O)C(O)C1C(C)(C)CCC(O)C12C` (centres undefined), “inactive”. Same read-out and setting: in the case of `CC(C)CCN(C(=O)Nc1ccc(Cl)c(Cl)c1)C(C)c1cccs1` (centres undefined) it was “inactive”; in that of `Nc1ccccc1N`, “inactive”. Same read-out and setting: in the case of `C[C@@H](NC(=O)OC(C)(C)C)c1nnc(S(=O)(=O)Cc2ccccc2)o1` it was 0.316 µM (active); in that of `Cc1ccc(/C([O-])=C(/C(=S)NCc2ccco2)[n+]2ccccc2)cc1[N+](=O)[O-]`, 56.2 µM (active).

As to `Cc1[nH]c2ccccc2c1C(=O)C(=O)N(C)c1ccccc1`, the Potency result is “inactive”.

With `CC1(C)CC(=O)C=C(NCc2ccncc2)C1`, the Potency result was “inactive”. Still for that read-out and setting: with `COc1ccccc1NC(=O)CSc1nnc(-c2ccoc2C)n1CCc1ccccc1` the entry was “inactive”.

Take `COc1cc(Cl)c(C)cc1NC(=O)CSc1nnc(CN2CCCC2)o1`: the Potency result is “inactive”. Same read-out and setting: with `CCOC(=O)c1c(C)oc2nc(C)nc(N(CC(C)C)CC(C)C)c12` the entry was “inactive”; with `CCOc1ccc(C(C)=O)cc1COC(=O)CN1C(=O)NC2(CCCC2)C1=O`, 28.2 µM (active); with `CCOC(=O)c1cnc2[nH]c3ccccc3n2c1=O`, 44.7 µM (active). Same read-out and setting: with `Oc1ccc(Cn2cc[nH]c2=S)cc1` the entry was “inactive”; with `CCOc1ccc(C(NC(=O)c2cc(OC)c(OC)c(OC)c2)c2cc(Cl)c3cccnc3c2O)cc1` (centres undefined), “inactive”; with `Cc1cccc(C(=O)N2CCc3cc(CNC(=O)Cc4ccc(F)cc4)ccc32)c1`, “inactive”.

For the compound `O=C(OCc1ccccc1F)c1ccc2c(c1)OCCO2`, the Potency entry was “inactive”. With `O=C(Nc1ccc2oc(-c3ccc(O)c(Br)c3)nc2c1)c1cc2ccccc2o1`, the Potency entry is “inactive”. Still for that read-out and setting: in the case of `O=C(CSc1ccc(-c2ccco2)nn1)Nc1cccc(F)c1` it was 25.1 µM (active); in that of `CCOc1n[nH]c(-c2ccccc2)n1`, “inactive”; in that of `COc1ccc(NS(=O)(=O)c2cc3c4c(c2)CC(=O)N4CCC3)cc1Cl`, “inactive”. Same read-out and setting: with `CCC(=O)Nc1nnc(S(=O)(=O)N(CC(C)C)c2ccccc2)s1` the entry was “inactive”; with `CN(C)c1ccc(/C=C/c2c3ccccc3nc3ccccc23)cc1`, “inactive”. Same read-out and setting: in the case of `Cc1cc(C)c(NC(=O)CN2C(=O)c3cccnc3Oc3ccc(Cl)cc32)c(C)c1` it was “inactive”; in that of `CCn1c(/C=C/c2ccc([N+](=O)[O-])o2)nc2ccccc2c1=O`, 3.16 µM (active).

As to `COc1cc(OC)cc(C(=O)NCCc2csc3nc(-c4ccccc4F)nn23)c1`, the Potency result was “inactive”. Still for that read-out and setting: in the case of `CCc1ccc(S(=O)(=O)N/N=C\c2ccc([N+](=O)[O-])o2)cc1` it was 14.1 µM (active); in that of `Cc1ccccc1N(C(=O)CNC(=O)c1cccs1)C(C(=O)NC1CCCC1)c1ccncc1` (centres undefined), “inactive”. Same read-out and setting: with `CSc1oc(-c2cccs2)nc1S(=O)(=O)c1ccc(Br)cc1` the entry was “inactive”; with `Cc1cccc(NC(=O)COC(=O)c2ccccc2OCc2cccc(Br)c2)c1`, “inactive”. For the compound `Cc1cccc(N2CCN(C3=C(c4ccccc4)C(=O)c4ccccc43)CC2)c1C`, the Potency entry was “inactive”. On to `Cc1ccc2c(c1)N(C(=O)CCC(=O)NCc1ccccc1F)CC(C)O2` (centres undefined), for which the Potency result is “inactive”. Still for that read-out and setting: with `CCn1c(CNC(=O)C23CC4CC(CC(C4)C2)C3)nnc1SCC(=O)Nc1ccc(OC)cc1` the entry was “inactive”; with `O=C(COc1ccccc1)OCc1cc(=O)n2nc(-c3cccs3)sc2n1`, “inactive”. Take `COc1cc(NC(=O)c2noc3c2CSc2ccccc2-3)cc(OC)c1OC`: the Potency was 14.1 µM (active). Still for that read-out and setting: in the case of `COc1ccc(CN2CCC(n3nccc3NC(=O)CCCc3ccccc3)CC2)cc1C` it was “inactive”; in that of `CCC(=O)Nc1ccc2nc(SCC(=O)N3CCc4ccccc43)sc2c1`, “inactive”; in that of `COc1ccc(-c2nc(CS(=O)CC(=O)N3CCc4ccccc4C3)c(C)o2)cc1` (centres undefined), 7.94 µM (active). Same read-out and setting: with `COc1ccc(-c2nc(SCC(=O)N3CCCCC3C)n[nH]2)cc1` (centres undefined) the entry was “inactive”; with `C(=Nc1ccc(/C=C/c2ccnc3ccccc23)cc1)Nc1ccc(/C=C/c2ccnc3ccccc23)cc1`, “inactive”. Regarding `OCC(O)C(O)C(O)C(O)C=Nc1ccc(/C=C/c2ccnc3ccccc23)cc1` (centres undefined), the Potency entry is “inactive”. Take `CCOC(=O)c1scc(-c2ccccc2)c1S(=O)(=O)Nc1ccccc1F`: the activity change, negative = inhibition was 8.78% [at 57.1 µM].

On to `CCc1ccc(N(CC)C(=O)CCn2cnc3onc(-c4ccc(F)cc4)c3c2=O)cc1`, for which the Potency result is “inactive”. The same measure, in the same setting: with `COc1ccc(C(=O)COC(=O)CNC(=O)c2cccs2)cc1Br` the entry was “inactive”; with `O=C1CN(Cc2ccccc2)S(=O)(=O)c2ccccc21`, “inactive”; with `CCOC(=O)c1c(C)oc2nc(C)nc(Nc3ccc(CC)cc3)c12`, “inactive”. As for `Cc1ccc(C)c(NC(=O)Cn2ccn(-c3ccc(F)cc3)c(=O)c2=O)c1`, the Potency entry was “inactive”. With `O=C(Cn1ncc2c3ccccc3n(Cc3ccccc3)c2c1=O)NC1CCCCCC1`, the Potency result is “inactive”.

Values taken from PubChem BioAssay AID588453 (National Center for Advancing Translational Sciences (NCATS), 2011).
